LANA-H2A inh = blockers of LANA interaction with H2A/H2B – biochemical, FP readout, HTS, primary screen. cell-free LANA-H2A/H2B peptide, fluorescence polarization. 320,000 tested, 0.6% active. AID 2629, 2010. inhibition, % (no concentration beside the values); in the data active means inhibition mostly above about 10%, no sharp cut-off; inactive means mostly below about 6.7%
HDAC3 inh = HDAC3 deacetylase inhibitors, primary screen, biochemical, fluorescence, cell-free homogeneous; Histone deacetylase 3 (Homo sapiens), O15379; recombinant HDAC3, fluorogenic peptide/trypsin coupled; inhibition, % at 8.3 µM; 320,000 tested, 0.15% active; in the data active means inhibition above about 26%, passing the limit was not always enough; inconclusive means no clear call, values can overlap the other calls
Target sequence (O15379 whole entry, looked up): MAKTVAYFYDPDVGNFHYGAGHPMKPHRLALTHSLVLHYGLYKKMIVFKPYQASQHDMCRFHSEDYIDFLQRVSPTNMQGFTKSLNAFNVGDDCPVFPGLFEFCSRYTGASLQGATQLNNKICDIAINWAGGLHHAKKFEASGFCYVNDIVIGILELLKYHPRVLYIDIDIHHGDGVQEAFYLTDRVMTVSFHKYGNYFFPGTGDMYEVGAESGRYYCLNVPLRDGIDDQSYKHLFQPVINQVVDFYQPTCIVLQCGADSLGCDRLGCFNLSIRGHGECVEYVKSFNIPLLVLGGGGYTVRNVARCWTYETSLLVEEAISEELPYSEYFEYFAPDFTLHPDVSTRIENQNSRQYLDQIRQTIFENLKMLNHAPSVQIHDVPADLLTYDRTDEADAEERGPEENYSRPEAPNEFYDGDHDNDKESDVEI
Yeast superoxide = reduction of superoxide in aged yeast, primary screen, HTS. S. cerevisiae aged cells, superoxide DHE fluorescence; hits give low values. superoxide response (% of plate mean), % at 10 µM. 330,000 tested, 0.18% active;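 active means superoxide response under a set limit, about three screen SD below normal, cut at about 65% in these data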;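 further: yeast aged for seven days with compound at 30 °C before DHE staining; 100% = average MFI of all compound-treated wells on the plate with controls excluded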
HIF activator = HIF pathway transcriptional activators, primary screen, cell-based, U2OS HRE-luciferase, luminescence. U2OS HRE-luciferase reporter; normalized: DMSO 0%, desferrioxamine 100%. activation, % at 7.5 µM (by protocol). 300,000 tested, 0.32% active. AID 1910, 2009;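 active means mean activation of at least 10% of the iron chelator positive control signal, with at least half of replicates also reaching 10%; inconclusive means mean and replicate majority disagree about reaching 10%; inactive means mean and most replicates under 10%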
* hit, by the source's call; ? = inconclusive; · = not tested or not shown; + = active, no number; ! = a repeat was not active. Hits are enriched below; roughly 1.2% of the tested compounds scored in any of these assays.

SMILES	LANA-H2A inh	HDAC3 inh	Yeast superoxide	HIF activator
Cc1[nH][nH]c(=O)c1C(c1ccc(N(C)C)c(Br)c1)c1c(C)[nH][nH]c1=O	60*	-2	108	0
C=CCNC(=S)NNC(=O)c1ccc(OCC)cc1	-1	-3	113	0
CCC1Oc2ccccc2N(CC(=O)Nc2ccccc2OC)C1=O (stereo unspecified)	-7	0	84	225*
S=c1[nH]c(-c2ccc(Br)cc2)cn1CCc1ccccc1	-2	1	87	2
CCOC(=O)c1cnc(-n2nc(C)cc2C)nc1NNc1nc(-c2ccccc2)cc(-c2ccccc2)n1	8	2	108	18*
C#Cc1ccc(CN2CCC(Oc3cc(C(=O)NC4CC4)ccc3OC)CC2)cc1	·	·	·	-1
O=c1c(-c2ccccc2)c(O)c2cccc3c2n1CCC3	20*	-10	123	-1
O=C(COC(=O)/C=C/c1cccc(Cl)c1)NC1CC1	19*	1	86	·
COc1cc(/C=N/N2CCN(C3c4ccccc4-c4ccccc43)CC2)ccc1O	26*	5	99	0
COc1ccc2c(c1)c(C(C)=O)c(C)n2CCc1ccccc1	4	3	102	-31
CCOC(=O)c1ccc(N2CSC3=C(C#N)C(c4cccs4)CC(=O)N3C2)cc1 (stereo unspecified)	12	31*	107	1
N#CC(Cc1ccc(OC(F)F)cc1)c1nc2ccccc2[nH]1 (stereo unspecified)	-3	1	98	4
COc1ccc(F)cc1CSc1nnnn1-c1ccc(O)cc1	0	1	107	477*
COCCNc1nc(C)c(C(C)=O)s1	2	2	94	0
CC1CCCC(N2CCN(C(=O)c3ccc([N+](=O)[O-])cc3)CC2)C1 (stereo unspecified)	-4	7	102	1
CCOc1ccc(N2C(=O)S/C(=C\c3cccn3C)C2=O)cc1	20*	1	94	0
COc1cc(C(=O)NNC(=O)CCOc2ccccc2)cc(OC)c1OC	17*	-5	96	·
Cc1cccc([N+](=O)[O-])c1C(=O)O	19*	1	98	·
CC(C)c1nc(CNC(=O)CCc2nnc(-c3ccsc3)o2)cs1	-2	0	128	49*
O=C(Nc1ccc(N2CCN(C(=O)c3ccc(Cl)cc3)CC2)cc1)c1cccnc1	-4	-3	114	0
O=C(N/N=C\c1c(O)ccc2ccccc12)c1ccc(Cn2cccn2)o1	0	-2	100	38*
O=C(CSc1nc(-c2ccccc2Cl)ns1)c1ccc(Cl)cc1	2	-1	80	0
O=C(CSc1nnc(C2CC2)n1-c1ccccc1)N1CCNC1=O	47*	3	105	·
CCN(c1ccccc1)S(=O)(=O)c1cc(C(=O)Oc2ccc3c(C)cc(=O)oc3c2)ccc1C	0	1	102	-1
CSc1nc(=S)c2[nH]c(=S)[nH]c2[nH]1	0	36*	95	-1
SMILES	LANA-H2A inh	HDAC3 inh	Yeast superoxide	HIF activator
COc1ccc(N2CSC3=C(C#N)C(c4ccc(OC)c(OC)c4)CC(=O)N3C2)c(OC)c1 (stereo unspecified)	2	40*	103	0
CN1CCCN(C(=O)c2cccc(Br)c2)CC1	12*	3	96	0
Cc1cccc(C)c1NC(=O)COC(=O)c1c2c(nc3ccccc13)/C(=C\c1ccc3c(c1)OCO3)CCC2	63*	4	102	·
Cn1c(=O)n(C)c2cc(NC(=O)CSc3nc4ccccc4c(=O)[nH]3)ccc21	-2	6	107	-3
CSc1nc2c(c(=O)[nH]1)CCCC2	-4	0	84	0
COCCCn1c(SCC(=O)Nc2ccc(NC(=O)c3ccco3)c(OC)c2)nc2ccccc2c1=O	28*	3	105	-1
O=S(=O)(c1ccc(Br)s1)N1CCC(Cc2ccccc2)CC1	0	6	113	0
C[C@@H]1NC(=O)c2cc([N+](=O)[O-])cc(I)c2NCC[C@@H](C(N)=O)NC(=O)[C@H](CC(N)=O)NC1=O	18*	14	100	·
C/C(=N\N=C(N)N)c1ccc(C)c(C)c1	15*	-4	93	0
CCN1CCN(c2nc(N)c([N+](=O)[O-])c(Nc3ccc(C)cc3)n2)CC1	19*	-3	88	0
COc1ccc(NC(=S)NNC(=S)Nc2cccc(C(F)(F)F)c2)cc1	-1	28*	81	1
O=C(NCCCN1CCOCC1)c1sc2ccccc2c1Cl	3	3	120	1
COc1ccc(S(=O)(=O)Nc2c(C)nn(C)c2C)cc1Br	3	3	95	·
Cc1ccc(C)c(-c2cc(C(=O)Nc3cccc(C(=O)O)c3)c3ccccc3n2)c1	7	2	116	39*
Cc1ccc(NC(=O)CN(C)S(=O)(=O)c2cccc3nsnc23)cc1	-2	4	95	0
O=C(COc1ccc(Cl)cc1)Nc1ccc(N2CCN(C(=O)c3ccco3)CC2)cc1	3	2	112	0
Cc1cc(-c2nnnn2-c2cc(Cl)cc(Cl)c2)no1	1	2	94	13*
CCCCSC(=S)N(C)C1CCS(=O)(=O)C1 (stereo unspecified)	5	0	95	-1
Cc1cc(-c2csc(N)n2)c(C)n1CCC(C)C	14*	-6	103	0
COc1cc2ccccc2cc1C(=O)Nc1ccc(C)cc1	-8	6	106	11*
CCOc1ccc(S(=O)(=O)NCCC(=O)NCC2(N3CCCCC3)CCCCC2)cc1	168*	-4	98	0
CC(C)NC(=O)c1cc2nc(-c3ccco3)cc(C(F)(F)F)n2n1	-7	-3	105	0
Cc1cc(C(=O)Nc2ccc(F)cc2)c2ccccc2n1	3	4	100	-1
Cc1ccc(SCCCCN2CCNCC2)cc1	18*	4	80	1
Cc1ccc(-c2nc(CS(=O)CC(=O)N3CCN(c4ccc(F)cc4)CC3)c(C)o2)cc1 (stereo unspecified)	6	-2	120	0
SMILES	LANA-H2A inh	HDAC3 inh	Yeast superoxide	HIF activator
CCN(CCCCCN(C)C)Cc1cc2ccccc2o1	-2	-14	99	684*
COc1cc(C(=O)O/N=C2/C=C(C)C(=O)C=C2C)cc(OC)c1OC	2	35*	110	0
CC(C)(C)OC(=O)N[C@@H](Cc1ccccc1)[C@H](O)c1ccco1	4	-6	95	0
COC(=O)C(NC(=O)c1c(C)nn(C)c1Cl)c1ccccc1 (stereo unspecified)	-4	0	98	609*
CCOC(=O)N1C(=O)[C@@](CC)(c2ccccc2)N1C(=O)OCC	1	35*	101	-1
CC(=O)Nc1ccc(OCC(=O)c2ccc(C)cc2C)cc1	1	1	95	0
COc1ccc(Cn2c(C)nc3c(c(=O)c4ccccc4n3C)c2=O)cc1	3	1	92	0
Cc1c(C=O)c(=O)n(-c2ccccc2)n1C	5	-6	101	0
C=CC[C@H](CC(=O)N(CCO)Cc1ccccc1)C(=O)N[C@@H](COC(=O)[C@@H](CC=C)CC(=O)OC(C)(C)C)Cc1c[nH]c2ccccc12	-13	40*	93	·
CC(=O)Nc1ccccc1C(=O)C(=O)Nc1ccccc1	4.6*	-1	100	0

Source: PubChem BioAssay (several laboratories)
